Test results taken from the supplement of paper PMC4466140.

How the values were obtained:
Assay in all cases: SPOT peptide array binding signal intensity (averaged, normalized) (arbitrary units (background-subtracted, floor 0; scale differs between SH3 domains)); higher = stronger binding of the SH3 domain to the peptide
SpBzz1-D2 = molecular target: SpBzz1-D2
How it was run: (§1)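 Four yeast species supplied the SH3 domains, which were expressed as GST fusions in E. coli BL21(DE3) and purified on glutathione Sepharose. Incubation with cellulose membranes carrying synthetic 15-mer peptides, cysteines exchanged for serines, ran overnight at 4°C at 10 μg/ml in TBS-based blocking buffer. Binding signal is reported as normalized, background-subtracted spot intensity averaged over replicates, in arbitrary units not shared between domains.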

SpCyk3 = molecular target: SpCyk3
How it was run: as §1

SpHof1 = molecular target: SpHof1
How it was run: as §1

SpHof1-2 = molecular target: SpHof1-2
How it was run: as §1

SpHof1-3 = molecular target: SpHof1-3
How it was run: as §1

SpHse1 = molecular target: SpHse1
How it was run: as §1

SpLsb1 = molecular target: SpLsb1
How it was run: as §1

SpLsb4 = molecular target: SpLsb4
How it was run: as §1

SpMyo1 = molecular target: SpMyo1
How it was run: as §1

SpNbp2 = molecular target: SpNbp2
How it was run: as §1

SpPex13 = molecular target: SpPex13
How it was run: as §1

SpRvs167 = molecular target: SpRvs167
How it was run: as §1

SpSla1-D1-D2 = molecular target: SpSla1-D1-D2
How it was run: as §1

SpSla1-D3 = molecular target: SpSla1-D3
How it was run: as §1

AgAbp1 = molecular target: AgAbp1
How it was run: as §1

AgBbc1 = molecular target: AgBbc1
How it was run: as §1

AgBem1-D1 = molecular target: AgBem1-D1
How it was run: as §1

AgBzz1-D1 = molecular target: AgBzz1-D1
How it was run: as §1

AgBzz1-D2 = molecular target: AgBzz1-D2
How it was run: as §1

AgCyk3 = molecular target: AgCyk3
How it was run: as §1

AgFus1 = molecular target: AgFus1
How it was run: as §1

AgHof1 = molecular target: AgHof1
How it was run: as §1

AgHse1 = molecular target: AgHse1
How it was run: as §1

AgLsb1 = molecular target: AgLsb1
How it was run: as §1

AgLsb4 = molecular target: AgLsb4
How it was run: as §1

AgMyo5 = molecular target: AgMyo5
How it was run: as §1

AgNbp2 = molecular target: AgNbp2
How it was run: as §1

AgRvs167 = molecular target: AgRvs167
How it was run: as §1

AgSho1 = molecular target: AgSho1
How it was run: as §1

AgSla1-D1-D2 = molecular target: AgSla1-D1-D2
How it was run: as §1

AgSla1-D3 = molecular target: AgSla1-D3
How it was run: as §1

CaAbp1-D1 = molecular target: CaAbp1-D1
How it was run: as §1

CaAbp1-D2 = molecular target: CaAbp1-D2
How it was run: as §1

CaBbc1 = molecular target: CaBbc1
How it was run: as §1

CaBem1-D1 = molecular target: CaBem1-D1
How it was run: as §1

CaBzz1-D1 = molecular target: CaBzz1-D1
How it was run: as §1

CaBzz1-D2 = molecular target: CaBzz1-D2
How it was run: as §1

CaCyk3 = molecular target: CaCyk3
How it was run: as §1

CaFus1 = molecular target: CaFus1
How it was run: as §1

CaHof1 = molecular target: CaHof1
How it was run: as §1

CaHse1 = molecular target: CaHse1
How it was run: as §1

CaLsb1 = molecular target: CaLsb1
How it was run: as §1

CaLsb4 = molecular target: CaLsb4
How it was run: as §1

CaMyo5 = molecular target: CaMyo5
How it was run: as §1

CaNbp2 = molecular target: CaNbp2
How it was run: as §1

CaRvs167 = molecular target: CaRvs167
How it was run: as §1

CaRvs167-3 = molecular target: CaRvs167-3
How it was run: as §1

CaSho1 = molecular target: CaSho1
How it was run: as §1

CaSla1-D1-D2 = molecular target: CaSla1-D1-D2
How it was run: as §1

CaSla1-D3 = molecular target: CaSla1-D3
How it was run: as §1

ScAbp1 = molecular target: ScAbp1
How it was run: as §1

ScBbc1 = molecular target: ScBbc1
How it was run: as §1

ScBem1-D1 = molecular target: ScBem1-D1
How it was run: as §1

ScBzz1-D1 = molecular target: ScBzz1-D1
How it was run: as §1

ScBzz1-D2 = molecular target: ScBzz1-D2
How it was run: as §1

ScCyk3 = molecular target: ScCyk3
How it was run: as §1

ScFus1 = molecular target: ScFus1
How it was run: as §1

ScHof1 = molecular target: ScHof1
How it was run: as §1

ScHse1 = molecular target: ScHse1
How it was run: as §1

ScLsb1 = molecular target: ScLsb1
How it was run: as §1

ScLsb2 = molecular target: ScLsb2
How it was run: as §1

ScLsb3 = molecular target: ScLsb3
How it was run: as §1

ScLsb4 = molecular target: ScLsb4
How it was run: as §1

ScMyo3 = molecular target: ScMyo3
How it was run: as §1

ScMyo5 = molecular target: ScMyo5
How it was run: as §1

ScNbp2 = molecular target: ScNbp2
How it was run: as §1

ScPex13 = molecular target: ScPex13
How it was run: as §1

ScRvs167 = molecular target: ScRvs167
How it was run: as §1

ScSho1 = molecular target: ScSho1
How it was run: as §1

ScSla1-D1-D2 = molecular target: ScSla1-D1-D2
How it was run: as §1

ScSla1-D3 = molecular target: ScSla1-D3
How it was run: as §1

SpAbp1-D1 = molecular target: SpAbp1-D1
How it was run: as §1

SpBbc1 = molecular target: SpBbc1
How it was run: as §1

SpBzz1-D1 = molecular target: SpBzz1-D1
How it was run: as §1

STKKPRPPVKSKPKH
SPOT peptide array binding signal intensity (SpBzz1-D2): 2
SPOT peptide array binding signal intensity (SpCyk3): ≤ 0
SPOT peptide array binding signal intensity (SpHof1): 11.8
SPOT peptide array binding signal intensity (SpHof1-2): 3.5
SPOT peptide array binding signal intensity (SpHof1-3): 274
SPOT peptide array binding signal intensity (SpHse1): 44.5
SPOT peptide array binding signal intensity (SpLsb1): 383
SPOT peptide array binding signal intensity (SpLsb4): 30
SPOT peptide array binding signal intensity (SpMyo1): ≤ 0
SPOT peptide array binding signal intensity (SpNbp2): ≤ 0
SPOT peptide array binding signal intensity (SpPex13): ≤ 0
SPOT peptide array binding signal intensity (SpRvs167): ≤ 0
SPOT peptide array binding signal intensity (SpSla1-D1-D2): 8
SPOT peptide array binding signal intensity (SpSla1-D3): ≤ 0

VRVKKRPLIRPLNSS
SPOT peptide array binding signal intensity (AgAbp1): 450
SPOT peptide array binding signal intensity (AgBbc1): 184
SPOT peptide array binding signal intensity (AgBem1-D1): 244
SPOT peptide array binding signal intensity (AgBzz1-D1): 6.5
SPOT peptide array binding signal intensity (AgBzz1-D2): 215
SPOT peptide array binding signal intensity (AgCyk3): 6
SPOT peptide array binding signal intensity (AgFus1): 223
SPOT peptide array binding signal intensity (AgHof1): 48.5
SPOT peptide array binding signal intensity (AgHse1): 646
SPOT peptide array binding signal intensity (AgLsb1): 2.5
SPOT peptide array binding signal intensity (AgLsb4): 81
SPOT peptide array binding signal intensity (AgMyo5): 0.5
SPOT peptide array binding signal intensity (AgNbp2): 220
SPOT peptide array binding signal intensity (AgRvs167): 2.33
SPOT peptide array binding signal intensity (AgSho1): 53
SPOT peptide array binding signal intensity (AgSla1-D1-D2): 442
SPOT peptide array binding signal intensity (AgSla1-D3): 12.8
SPOT peptide array binding signal intensity (CaAbp1-D1): 1520
SPOT peptide array binding signal intensity (CaAbp1-D2): 1190
SPOT peptide array binding signal intensity (CaBbc1): 278
SPOT peptide array binding signal intensity (CaBem1-D1): 378
SPOT peptide array binding signal intensity (CaBzz1-D1): 153
SPOT peptide array binding signal intensity (CaBzz1-D2): 101
SPOT peptide array binding signal intensity (CaCyk3): 132
SPOT peptide array binding signal intensity (CaFus1): 381
SPOT peptide array binding signal intensity (CaHof1): 1
SPOT peptide array binding signal intensity (CaHse1): 15
SPOT peptide array binding signal intensity (CaLsb1): 2
SPOT peptide array binding signal intensity (CaLsb4): 104
SPOT peptide array binding signal intensity (CaMyo5): 1.5

MARRRLPDRPPNGIG
SPOT peptide array binding signal intensity (AgAbp1): 546
SPOT peptide array binding signal intensity (AgBbc1): 428
SPOT peptide array binding signal intensity (AgBem1-D1): 143
SPOT peptide array binding signal intensity (AgBzz1-D1): 55
SPOT peptide array binding signal intensity (AgBzz1-D2): 95
SPOT peptide array binding signal intensity (AgCyk3): 16
SPOT peptide array binding signal intensity (AgFus1): 148
SPOT peptide array binding signal intensity (AgHof1): 112
SPOT peptide array binding signal intensity (AgHse1): 216
SPOT peptide array binding signal intensity (AgLsb1): 158
SPOT peptide array binding signal intensity (AgLsb4): 2490
SPOT peptide array binding signal intensity (AgMyo5): ≤ 0
SPOT peptide array binding signal intensity (AgNbp2): 410
SPOT peptide array binding signal intensity (AgRvs167): 487
SPOT peptide array binding signal intensity (AgSho1): 636
SPOT peptide array binding signal intensity (AgSla1-D1-D2): 179
SPOT peptide array binding signal intensity (AgSla1-D3): 16.5
SPOT peptide array binding signal intensity (CaAbp1-D1): 1170
SPOT peptide array binding signal intensity (CaAbp1-D2): 788
SPOT peptide array binding signal intensity (CaBbc1): 1100
SPOT peptide array binding signal intensity (CaBem1-D1): 184
SPOT peptide array binding signal intensity (CaBzz1-D1): 308
SPOT peptide array binding signal intensity (CaBzz1-D2): 102
SPOT peptide array binding signal intensity (CaCyk3): 290
SPOT peptide array binding signal intensity (CaFus1): 280
SPOT peptide array binding signal intensity (CaHof1): 5.25
SPOT peptide array binding signal intensity (CaHse1): 89
SPOT peptide array binding signal intensity (CaLsb1): 6.75
SPOT peptide array binding signal intensity (CaLsb4): 2570
SPOT peptide array binding signal intensity (CaMyo5): 22.5
SPOT peptide array binding signal intensity (CaNbp2): 1660
SPOT peptide array binding signal intensity (CaRvs167): 923
SPOT peptide array binding signal intensity (CaRvs167-3): 25.5
SPOT peptide array binding signal intensity (CaSho1): 794
SPOT peptide array binding signal intensity (CaSla1-D1-D2): 1100
SPOT peptide array binding signal intensity (CaSla1-D3): 138
SPOT peptide array binding signal intensity (ScAbp1): 135
SPOT peptide array binding signal intensity (ScBbc1): 126
SPOT peptide array binding signal intensity (ScBem1-D1): 7
SPOT peptide array binding signal intensity (ScBzz1-D1): 29
SPOT peptide array binding signal intensity (ScBzz1-D2): 33
SPOT peptide array binding signal intensity (ScCyk3): 22.5
SPOT peptide array binding signal intensity (ScFus1): 61
SPOT peptide array binding signal intensity (ScHof1): 53.2
SPOT peptide array binding signal intensity (ScHse1): 241
SPOT peptide array binding signal intensity (ScLsb1): 434
SPOT peptide array binding signal intensity (ScLsb2): 176
SPOT peptide array binding signal intensity (ScLsb3): 3700
SPOT peptide array binding signal intensity (ScLsb4): 1540
SPOT peptide array binding signal intensity (ScMyo3): 7
SPOT peptide array binding signal intensity (ScMyo5): ≤ 0
SPOT peptide array binding signal intensity (ScNbp2): 523
SPOT peptide array binding signal intensity (ScPex13): 438
SPOT peptide array binding signal intensity (ScRvs167): 2820
SPOT peptide array binding signal intensity (ScSho1): 1560
SPOT peptide array binding signal intensity (ScSla1-D1-D2): 1290
SPOT peptide array binding signal intensity (ScSla1-D3): 100
SPOT peptide array binding signal intensity (SpAbp1-D1): 1340
SPOT peptide array binding signal intensity (SpBbc1): 43.8
SPOT peptide array binding signal intensity (SpBzz1-D1): 450
SPOT peptide array binding signal intensity (SpBzz1-D2): 9
SPOT peptide array binding signal intensity (SpCyk3): 221
SPOT peptide array binding signal intensity (SpHof1): 1210
SPOT peptide array binding signal intensity (SpHof1-2): 1530
SPOT peptide array binding signal intensity (SpHof1-3): 3040
SPOT peptide array binding signal intensity (SpHse1): 104
SPOT peptide array binding signal intensity (SpLsb1): 178
SPOT peptide array binding signal intensity (SpLsb4): 5420
SPOT peptide array binding signal intensity (SpMyo1): 52.8
SPOT peptide array binding signal intensity (SpNbp2): 144
SPOT peptide array binding signal intensity (SpPex13): 123
SPOT peptide array binding signal intensity (SpRvs167): 1670
SPOT peptide array binding signal intensity (SpSla1-D1-D2): 393
SPOT peptide array binding signal intensity (SpSla1-D3): 23
